Compound activity from PubChem.
HT1080NT lethal – kills 2HG-producing HT-1080-NT fibrosarcoma cells. HT-1080-NT fibrosarcoma viability, CellTiter-Glo ATP luminescence, 48 h. Potency, µM (titrated, usually from 46.1 µM), without a hit: top-dose activity, negative = less viability, most hits filed as cytotoxic. 360,000 compounds, 1.6% hits. AID 686970;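 also: NT is the 2HG producing partner of a matched IDH1 knockdown line; potency is read from the fitted curve at half-maximal effect; 0% = DMSO-treated cells and -100% = media-only wells without cells; nearly all actives have a fitted effect of over 55% in size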
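A 48-hour cytotoxicity screen used HT-1080-NT cells plated 2 hours before compound delivery. ATP-based CellTiter-Glo luminescence measured viability, normalized to DMSO and no-cell controls.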
DT40 TDP1 CPT – DT40-hTDP1 cell growth loss with CPT. Potency, µM (titrated, usually from 46.2 µM), inactives show top-dose activity change, negative = growth inhibition, hits mostly inhibitors. AID 686979. chicken DT40 Tdp1-/-;hTDP1 cells + 20 nM CPT, ATP luminescence, 48 h. 420,000 compounds, 12% hits; also: potency is read from the fitted curve at half-maximal effect; nearly all actives have a fitted effect of over 55% in size
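Cell growth measured by CellTiter-Glo luminescence after a minimum 48 h, 37 C compound exposure with 20 nM CPT in Tdp1-knockout DT40 cells stably expressing hTDP1, seeded 400/well; qHTS titration format.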
TDP1 cell noCPT – qHTS for Inhibitors of human tyrosyl-DNA phosphodiesterase 1 (TDP1): qHTS in cells in absence of CPT. DT40 Tdp1-/- hTDP1 cells, no CPT, ATP luminescence, 48 h. 420,000 compounds, 15% hits. Potency, µM (titrated, usually from 46.2 µM), without a hit: at the highest dose activity change, negative = growth inhibition, most hits filed as inhibitors. AID 686978, 2013; also: potency is read from the fitted curve at half-maximal effect; nearly all actives have a fitted effect of over 55% in size
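Stably hTDP1-transfected Tdp1-null chicken DT40 cells were treated with library compounds minus camptothecin and grown for at least 48 hr at 37 °C, after which cellular ATP was quantified by luminescence.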
HT1080 IDH1KD tx – HT-1080 IDH1 knockdown cell toxicity (counter line); 360,000 compounds, 2% hits; HT-1080 IDH1 knockdown viability, ATP luminescence, 48 h; Potency, µM (doses to about 46.1 µM), for inactives: at the highest dose activity, negative = toxicity, hits mostly cytotoxic; AID 686971;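 also: potency is read from the fitted curve at half-maximal effect; 0% = DMSO wells and -100% = cell-free medium wells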
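Assay cells: HT-1080 with IDH1 knockdown, 750 per well, RPMI/5% FBS. Exposure: 48 h at 37 °C following 2 h pre-incubation. Read: CellTiter-Glo luminescence; fitted concentration-response, curve class assigned.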
IL1B secr inh – inflammasome signaling inhibition, IL-1 beta readout; activity change, % at 57.5 µM; THP-1 LPS/ATP IL-1B secretion, AlphaLISA, 16 h; active compounds read low; 360,000 compounds, 4.7% hits; AID 743279; in the data active = activity change below about -50%; inconclusive = mostly about -30% to -49%
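Secreted IL-1B measured by AlphaLISA bead assay after 16 h compound exposure of THP-1 cells; compounds (final up to 57.5 uM) added 1 h before LPS (250 ng/mL) and ATP (1.25 mM) stimulation; lower signal means less secretion.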
uPA generation – blocks generation of uPA at the cell surface; cell surface uPA generation assay, qHTS; Potency, µM (top dose mostly 38.3 µM), for the others: at the highest dose activity change, negative = inhibition, usual class: inhibitors; 330,000 compounds, 0.31% hits; AID 540303; active = well fitted inhibition curve with a large enough effect; inconclusive = small, poorly fitted or top-dose-only effect; inactive = no such curve, though single readings can be large or run the other way; tested in mouse RAW 264.7 cells; also: potency is read from the fitted curve at half-maximal effect; nearly all actives have a fitted effect of over 55% in size
Numbers without * were called inactive; i = inactive; ? = inconclusive; / = no result given; ! = not confirmed by another sample; [ ] = remark or other dose. This is a sample that favours compounds with a hit; in the whole collection about 19% have one here. Unless noted, calls follow the shape of the dose curve; as a rule, active = well fitted curve in the direction sought with a large enough effect; inconclusive = small, poorly fitted or top-dose-only effect, or another doubt; inactive = no such curve, though single readings can be large; an effect the other way counts as inactive or inconclusive. Unless noted, % is scaled to controls: 0 for no effect and ±100 for the full control effect.

SMILES	HT1080NT lethal	DT40 TDP1 CPT	TDP1 cell noCPT	HT1080 IDH1KD tx	IL1B secr inh	uPA generation
O=C(CS(=O)(=O)c1ccccc1)Nc1ccccc1Br	20%	?	-7%	10%	-28	6%
CC(C)(C)OC(=O)N1CCC(C(=O)Nc2ccc3c(c2)CCC3)CC1	-3%	?	?	-11%	-22	?
CC(=O)Nc1ccc(S(=O)(=O)NC(C)C(=O)NCC(c2ccco2)N2CCCCC2)cc1 (stereo not drawn)	12%	0%	-26%	3%	6	-28%
C[C@]12c3[nH]c4ccccc4c3CCN1C(=O)C(CC(=O)NCC13CC4CC(CC(C4)C1)C3)C[C@@H]2C(=O)N1CCOCC1 (stereo partly drawn)	-12%	16µM*	23µM*	-16%	-29	-13%
Cc1ccc(Cl)cc1NC(=O)CSCc1cnn(-c2ccccc2)c1-n1cccc1	/	16µM*	16µM*	/	/	/
O=C(Cn1c(=O)nc(-c2ccccc2)c2cc(Cl)ccc21)N1CCN(c2ccc(F)cc2)CC1	/	16%	-13%	/	/	/
Cc1oc(-c2ccc(Cl)cc2)nc1CN1CCCC(C(=O)NCCCN2CCCC2=O)C1 (stereo not drawn)	-7%	8.2µM*	8.2µM*	-20%	-10	-27%
Cc1csc(NC(=O)c2cccn2C)n1	?	-29%	?	-18%	0	-26%
COC(=O)C1=C(C(=O)OC)C(C(=O)OC)C(C(=O)OC)C(C(=O)OC)(C(=O)OC)C(C(=O)OC)=C1C(=O)OC (stereo not drawn)	-17%	2.6µM*	2.6µM*	?	-100*	-11%
Cc1ccc(S(=O)(=O)Nc2ccccc2F)cc1C(=O)NCc1ccco1	-1%	-9%	-5%	-3%	-2	-7%
COc1cccc(N2CCN(C(=O)c3ccc(CS(=O)c4cccc(Cl)c4)o3)CC2)c1 (stereo not drawn)	/	0.52µM*	0.52µM*	/	/	/
O=C(NCCc1csc(-c2cccc(F)c2)n1)c1cccs1	/	?	16µM*	/	/	/
Cc1ccc(S(=O)(=O)N2CCN(C(=O)c3ccc(-n4cncn4)c([N+](=O)[O-])c3)CC2)c(C)c1	1%	?	?	-15%	-28	/
COc1cc(OC)c(OC)cc1/C=C1\CCC/C(=C\c2cc(OC)c(OC)cc2OC)C1=O	?	?	23µM*	?	-56*	-3%
CN(C)C(CNC(=O)c1cc(S(=O)(=O)N(C)Cc2ccccc2)ccc1Cl)c1ccco1 (stereo not drawn)	0%	12µM*	12µM*	3%	-7	-1%
CCOc1ccc(CNC(=O)C2CCCN(c3nn4cc(-c5ccc(OC)cc5)nc4s3)C2)cc1 (stereo not drawn)	/	16µM*	18µM*	/	/	/
COc1ccc(C(CC(=O)c2ccc(O)cc2)S(=O)(=O)c2ccc(C)cc2)cc1 (stereo not drawn)	?	-7%	?	?	-51*	?
CC(=O)C[C@H](O)CC(=O)[C@H]1OC(=O)CCCCCCCc2ccccc21	1%	0%	8%	3%	-1	-4%
Cc1ccc(N(CC(=O)N2CCc3ccccc32)S(=O)(=O)c2cccs2)cc1	-3%	?	18µM*	0%	-14	4%
Cc1ccc(C(=O)Nn2cnnc2)cc1Cl	-6%	-7%	-12%	1%	6	?
CC(C)c1nnc(NC(=O)CCS(=O)(=O)c2nc(-c3cccs3)cc(C(F)(F)F)n2)s1	?	2.9µM*	4.1µM*	?	-110*	-14%
CN(C)CCNc1ncnc2c1ncn2[C@H]1CN(Cc2ccc3c(c2)OCO3)C[C@@H](CO)O1	13%	-29%	-26%	12%	-15	/
COc1ccc(Cn2cc(CN3CC(N4CC=CC4)CS3(=O)=O)nn2)cc1 (stereo not drawn)	14%	-4%	-12%	4%	-10	/
CC(C)Cn1c(N)c(C(=O)COC(=O)[C@@H]2CCCN2C(=O)c2cccs2)c(=O)n(C)c1=O	2%	?	?	10%	59	-3%
C/C(CC(=O)Nc1cccc(C(F)(F)F)c1)=N\NC(=O)C1CCCCC1	?	?	-20%	-17%	0	-3%
SMILES	HT1080NT lethal	DT40 TDP1 CPT	TDP1 cell noCPT	HT1080 IDH1KD tx	IL1B secr inh	uPA generation
[O-][n+]1c(/C=C/c2ccccc2)ccc2ccccc21	-15%	21µM*	16µM*	-17%	-10	?
CC(C)c1ccc(CN2CCC(C(=O)NCc3cccnc3)CC2)cc1	-5%	-18%	-18%	-4%	8	-4%
COc1cccc(C(O)c2ncc(-c3cccc(C(F)(F)F)c3)[nH]2)c1 (stereo not drawn)	?	?	?	-21%	-5	/
C=CCN1C(=O)c2ccc(C(=O)OCC(=O)Nc3ccc(S(N)(=O)=O)cc3)cc2C1=O	8%	14%	0%	10%	5	2%
Oc1ccc(Br)cc1/C=N/Nc1ncc(-c2ccccc2)cn1	-15%	6.5µM*	8.2µM*	-8%	34	3%
CCN(CC)CCNc1c(C)cc(CO)c(Cl)c1C	-4%	11%	-8%	-11%	-4	/
CN(c1ccccc1)S(=O)(=O)c1cccc(NC(=O)C2=NN(c3ccccc3)C(=O)CC2)c1	-13%	?	13µM*	-16%	25	?
N#C/C(=C\c1cccc([N+](=O)[O-])c1)c1nnc2n1CCCCC2	-15%	?	?	-21%	-91*	-13%
CC(=O)N1CCN(c2ccc(Nc3ncnc4c3oc3ccccc34)cc2)CC1	-18%	15µM*	10µM*	?	-81*	-12%
CN(C)C(=O)COC(=O)c1ccccc1OCC(=O)Nc1ccc(SC(F)F)cc1	?	?	9.2µM*	23%	-21	-21%
Cc1nn(C)c(C)c1Sc1ccc(Br)cc1	-9%	-25%	?	-9%	11	0%
COc1ccc(C(=O)C2CCCN(Cc3c(F)ccc(F)c3F)C2)c(OC)c1 (stereo not drawn)	5%	19%	?	-7%	-66*	4%
O=C(NCC(=O)N1CCN(c2ccccc2O)CC1)C1CCCCC1	2%	3.7µM*	?	6%	5	2%
CSc1ccc(CCNC(=O)c2ccc3c(c2)nc2n3CCCCC2)cc1	/	-62%	16µM*	/	/	/
COc1ccccc1C(=O)Nc1nc2ccc(S(C)(=O)=O)cc2s1	1%	?	?	-11%	10	-2%
COc1ccc(S(=O)(=O)NCCc2nnc3ccc(SCC(=O)Nc4ccc(C(F)(F)F)cc4)nn23)cc1	/	?	23µM*	/	/	/
CCN(CC)CCCCCCCCOC(=O)c1cc(OC)c(OC)c(OC)c1	-25%	?	22µM*!	?	-14	19%
CN(C)S(=O)(=O)n1cc(/C=C(\NC(=O)c2ccccc2Cl)C(=O)NCCCn2ccnc2)c2ccccc21	-29%	18µM*	29µM*	-30%	-24	-4%
O=C(c1ccc(COc2ccccc2Cl)o1)N1CCN(Cc2ccc3c(c2)OCO3)CC1	?	16µM*!	21µM*	?	-13	17%
O=C(N/N=C/c1cccnc1)c1cc(-c2ccc(Br)cc2)nc2ccccc12	?	12µM*	8.2µM*	?	?	-14%
